Compounds without any hit were thinned out: in the full panel of roughly 83,000, 20% have a hit.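 Values shown are percent growth following 48 h exposure of cells in 96-well plates to a single concentration of compound; below 10 was considered active.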 Calls of active or inactive are those of the source.

The first experiment concerns IGROV1 ovarian. Put plainly: NCI-60 one-dose screen, 48 h (100 = growth as untreated, 0 = no growth, -100 = all killed). Conditions: 10 µM unless noted.
On to `Cc1ccc(N(CC(=O)Nc2ccc(S(=O)(=O)NC3CCN(C)CC3)cc2)S(=O)(=O)c2ccc(Cl)cc2)cc1`, for which the growth is 85.7% (inactive).

In the case of `N#CC1=C(N)Oc2ccc3ccccc3c2C1c1ccccc1` (stereo not drawn), the growth is 25.5% (inactive). On the same count and under the same terms, the figure for `COc1ccc(C(=O)/C=C/c2cc(-c3cc(OC)c(OC)c(OC)c3)n[nH]2)cc1OC` is -5.47% (active); for `Cn1c(/C(C#N)=C/c2ccc3ccccc3c2)cc2ccccc21` it is 21.2% (inactive); for `CCN(CC)c1ccc(/C=C/c2cc(C)c3ccccc3n2)cc1` it is 54.1% (inactive).

Another experiment deals with OVCAR-3 ovarian. The experiment is described as above. The following applies: 10 µM unless noted.
Regarding `COc1cccc(-c2nn(-c3ccccc3)cc2-c2ccnc(NCCCN)c2)c1`, the growth was 29.2% (inactive). Still for that read-out and setting: the figure for `Cn1cnc2c1c(=O)n(CCC(=O)Nc1ccc(F)cc1)c(=O)n2C` is 115% (inactive); for `C=C(C)[C@@H]1CC[C@]2(C=O)CC[C@]3(C)[C@H](CC[C@@H]4[C@@]5(C)C/C(=C/c6cccnc6)C(=O)C(C)(C)[C@@H]5CC[C@]43C)[C@@H]12` it is 74.3% (inactive). Same read-out and setting: the figure for `CN(C)c1cccc2[nH]c(-c3[nH]ncc3Nc3ccnc(N)n3)nc12` is -6.36% (active); for `O=Cc1nc2ccccc2[nH]1` it is 111% (inactive). In the case of `COc1cc2nc(Cl)nc(Nc3cccc(C(=O)/C=C/c4ccc(Br)cc4)c3)c2cc1OC`, the growth is 88.6% (inactive). The same measure, in the same setting: the figure for `CC[C@H](CC[C@@H](C)[C@H]1CC[C@H]2[C@@H]3/C(=C/c4cccnc4)C(=O)C4=CC(=O)CC[C@]4(C)[C@H]3CC[C@]12C)C(C)C` is 102% (inactive); for `C=C(C)[C@@H]1CC[C@]2(c3nnc(-c4ccncc4)o3)CC[C@]3(C)[C@H](CC[C@@H]4[C@@]5(C)CCC(=O)NC(C)(C)[C@@H]5CC[C@]43C)[C@@H]12` it is 44.6% (inactive).

These data come from PubChem BioAssay (NCI).
